Screens from PubChem BioAssay.
The list is not random: actives were taken first. Their share in the collection is about 10%.
GPT2 inhibitor – blocks human glutamate pyruvate transaminase 2 | Q8TD30 | Recombinant GPT2, coupled pyruvate oxidase/HRP Amplex Red fluorescence | Potency, µM (highest dose often 57.7 µM), without a hit: at the highest dose activity change, negative = inhibition, usual class: inhibitors | 0.25% of 100,000 active | AID 1671188; further: nearly all actives have a fitted effect of over 60% in size
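Fluorescence read-out: pyruvate from GPT2 turnover coupled to pyruvate oxidase, HRP and Amplex Red (0.2mM ThPP, 0.2U/mL PO and HRP, 50uM Amplex final). Substrates 250uM a-KG, 2mM L-alanine; enzyme 10ng/uL; 30 min RT.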
HEK293 tox – cytotoxic compounds in HEK 293 cells; HEK 293 viability, ATP luminescence (CellTiter-Glo), 48-72 h; Potency, µM (doses to about 115 µM), for the others: top-dose activity change, negative = cytotoxicity, actives largely listed as inhibitors; 6.6% of 94,000 active; further: nearly all actives have a fitted effect of over 60% in size
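CellTiter-Glo luminescence (cellular ATP) was read after 48 or 72 hr of compound exposure at 37 degree Celsius. Cells were HEK 293 plated at 250 cells/well.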
Luciferase inh – blocks purified firefly luciferase enzyme activity. purified P. pyralis luciferase, luminescence, biochemical. 2.5% of 76,000 active. Potency, µM (top dose mostly 115 µM), most hits filed as inhibitors. P08659; further: nearly all actives have a fitted effect of over 65% in size
Target sequence (P08659 whole entry, looked up): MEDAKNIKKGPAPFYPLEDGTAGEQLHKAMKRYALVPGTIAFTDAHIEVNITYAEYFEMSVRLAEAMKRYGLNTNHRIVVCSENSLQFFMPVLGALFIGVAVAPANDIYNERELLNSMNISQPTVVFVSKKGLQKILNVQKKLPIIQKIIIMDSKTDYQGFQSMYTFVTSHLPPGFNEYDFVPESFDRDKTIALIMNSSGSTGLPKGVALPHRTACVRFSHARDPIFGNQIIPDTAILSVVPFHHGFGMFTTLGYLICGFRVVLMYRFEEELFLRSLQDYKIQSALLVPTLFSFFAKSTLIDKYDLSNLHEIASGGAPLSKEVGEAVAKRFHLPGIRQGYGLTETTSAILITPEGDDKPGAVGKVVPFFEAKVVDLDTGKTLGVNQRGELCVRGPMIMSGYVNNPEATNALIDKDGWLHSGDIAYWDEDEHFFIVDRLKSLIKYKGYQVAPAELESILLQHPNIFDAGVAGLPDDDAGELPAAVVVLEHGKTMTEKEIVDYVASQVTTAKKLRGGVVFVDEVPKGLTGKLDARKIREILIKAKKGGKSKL
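Biochemical qHTS: compound (6-point titration) added to 10uM D-luciferin plus 10uM ATP in Tris acetate pH 7.5 buffer with Mg, Tween-20 and BSA, then purified enzyme at 10nM; light output imaged.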
hNpr1 antagonist – human Npr1 receptor antagonism; P16066; HEK293 hNpr1 GloSensor cGMP, ANP-stimulated luminescence; Potency, µM (highest dose often 46.3 µM), inactives show top-dose activity change, negative = inhibition, hits mostly inhibitors; 1.6% of 76,000 active; calls by dose curve; further: nearly all actives have a fitted effect of over 60% in size
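HEK293 cells stably expressing human Npr1 and cGMP GloSensor pGS-40F, loaded 2 h with 2% GloSensor reagent, given compound 30 min at room temperature. Luminescence read before and 20 min after 0.1 nM hNppA.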
NIH3T3 tox – kills NIH 3T3 cells | AID 1345082 | NIH 3T3 viability, CellTiter-Glo ATP luminescence, 48-72 h | 4.3% of 94,000 active | Potency, µM (series often up to 96.7 µM), inactives show at the highest dose activity change, negative = cytotoxicity, actives largely listed as inhibitors; further: nearly all actives have a fitted effect of over 55% in size
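Cytotoxicity is measured as loss of cellular ATP: NIH 3T3 cells (400/well) are exposed to compound for 48 or 72 hr at 37 °C, then CellTiter-Glo luminescence is imaged after 10 min at room temperature.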
* = called active by the depositor; i = inactive; ? = inconclusive; nt = not tested or not shown; ! = not active in a repeat; [ ] = another dose, or the depositor's remark. Unless noted, the call rests on the fitted dose curve; in most records, active means well fitted curve in the direction sought with a large enough effect; inconclusive means small, poorly fitted or top-dose-only effect, or another doubt; inactive means no such curve, though single readings can be large; an effect the other way counts as inactive or inconclusive. On the % scale 0 is the no-effect control and ±100 the full control effect; potency means the concentration at half of the fitted maximal effect.

SMILES	GPT2 inhibitor	HEK293 tox	Luciferase inh	hNpr1 antagonist	NIH3T3 tox
Cc1ncc(CN2CCCC2C(=O)Nc2ccc(-c3cccc(F)c3)cc2)[nH]1 (stereo not given)	-3%	?	i	-2%	?
CN1CC[C@H](c2nc3ccc(C(F)(F)F)cc3[nH]2)C1	-19%[88.5 µM]	112µM*	?	-12%[70.6 µM]	?
CCn1cc(S(=O)(=O)N2CCC(Cc3nncn3-c3ccccc3)CC2)cn1	i	-10%	nt	nt	-21%
Cn1ccnc1-c1ccc(N2CCC(CO)(CCOc3ccccc3)CC2)nn1	-25%	?	40µM*	-19%	?
O=C(NCCCc1ccccc1)c1n[nH]c2c1CN(C(=O)c1ccc(F)cc1)CC2	i	?	i	3%	28µM*
Cc1nc(CN2Cc3nc(-c4ccc(Cl)cc4)ccc3OCC2=O)cs1	-2%[88.5 µM]	?	i	?	?
O=C(c1ccc2c(c1)OCO2)N1CCCN(c2ccnc3ccnn23)CC1	i	?	nt	nt	?
CC(C)CNC(=O)c1coc(COc2ccc3c(c2)C(c2cccc(F)c2)N(C(=O)C2CC2)CC3)n1 (stereo not given)	-5%	14µM*	i	?	13µM*
COc1ccc(CN2CCC3(C2)C(=O)N(c2ccccc2)c2ccccc23)cc1 (stereo not given)	i	50µM*	nt	nt	?
CC1=C[C@@H](CN2CCN(CCO)CC2)[C@H](C(C)C)C[C@H]1Cc1nnc(-c2ccccc2F)o1	-4%	?	i	1%	?
CCn1cc(C(=O)N2CCOc3c(O)cc(-c4ccccc4C)cc3C2)cn1	2%[11.5 µM]	?	i	-12%	?
O=C(c1cccc(Br)c1)N1CCCC2(CNc3ncccc3[S+](=O)([O-])N2)C1 (stereo not given)	nt	-6%	nt	nt	-32%
CC(C)CC(=O)N1C(C(=O)NCC2CCCO2)COC12CCCC(C)C2 (stereo not given)	-11%	-1%	i	5%	2%
COc1ccc(C(=O)NC2CCN(c3ccc4nnc(C5CC5)n4n3)C2)cc1 (stereo not given)	nt	-19%	nt	nt	-18%
COc1ccc(-c2c(C(=O)Nc3cccc(Cl)c3)nc3sccn23)cc1	i	63µM*	nt	nt	?
CCCCNC(=O)c1cccc2c1CCN2C(=O)c1ccc(F)cc1	i	?	i	5%	-23%
CC(C)(C)C(=O)NC1CCN(C(=O)c2ccc(-c3ncccc3C#N)cc2)CC1	i	-28%	nt	nt	?
CS(=O)(=O)N1CCOC[C@H](Oc2ccc(C(F)(F)F)cc2)C1	-4%[88.5 µM]	?	i	-18%[70.6 µM]	-17%[138 µM]
COc1ncccc1Nc1cnc2ccc(-c3ccc(F)cc3)nn12	?	?	i	-2%[70.6 µM]	?
CN(Cc1cnn(-c2ccc(F)cc2)c1)c1cc(C2CC(O)C2)ncn1 (stereo not given)	i	28µM*	i	?	?
OC[C@@]1(O)CO[C@@H](OC[C@H]2O[C@@H](Oc3ccccc3)[C@H](O)[C@@H](O)[C@@H]2O)[C@@H]1O	i	nt	nt	nt	nt
CCCCCNC(=O)C1CCCN1C(=O)c1cccc(-c2cccc(OC)c2)c1 (stereo not given)	-14%[88.5 µM]	100µM*	nt	nt	?
COc1ccc2nc([C@H]3CCN(Cc4cccnc4)C3)[nH]c2c1	i	-1%[172 µM]	71µM*	2%[70.6 µM]	-17%[174 µM]
Cc1ccccc1N1Cc2c(NCCCc3ccccc3)ncnc2N(C)CC1=O	?	?	i	-2%	45µM*
COc1ccccc1CN1CCCn2nc(C)c(-c3cccnc3N3CCOCC3)c21	i	?	i	-16%[70.6 µM]	?
SMILES	GPT2 inhibitor	HEK293 tox	Luciferase inh	hNpr1 antagonist	NIH3T3 tox
Cc1noc(C)c1Cc1ccc(C(=O)N2CCC(c3nc(C(=O)N4CCCC4)c(C)o3)CC2)o1	i	?	nt	nt	?
COc1ccc(CN2CC3(CCN(C(=O)c4cc(-c5ccc(F)cc5)n[nH]4)CC3)C2=O)cc1	-2%	89µM*	i	-15%	?
CC1CCN(C(=O)c2cc3c(s2)CCN(C(=O)c2ccc(Cl)cc2)C3)CC1	-14%	40µM*	i	-14%	?
OCCC1CN(Cc2cn[nH]c2-c2ccc(F)cc2)CCN1Cc1cccs1 (stereo not given)	-10%	-18%	i	4%	-19%
COc1ccc(C2(C(=O)N3CCc4nn(Cc5ccccc5)c(=O)n4CC3)CC2)cc1	-5%	3%	nt	nt	-13%
CO[C@H]1C(=O)N(C(C)C)[C@H]1C1CCN(C(=O)Cc2cccc(F)c2)CC1	-20%	-20%	nt	nt	?
O=C(Nc1ccccc1)NC1CCN(Cc2cccc(-c3ccc(F)c(F)c3)c2)CC1	-29%	20µM*	nt	nt	16µM*
Cc1ccc(CCC(=O)N2CCC(CO)(CN3CCCC3)CC2)cc1	?	-14%	i	0%	?
Cc1ccccc1-n1nc(C)c(CCC(=O)N(C)C(C)C)c1Oc1ccccc1F	-14%	45µM*	i	-19%	?
COc1cccc(CN2CCCn3nc(C)c(-c4ccccc4[S+](C)(=O)[O-])c32)c1	i	?	i	-15%[70.6 µM]	?
CN(C)C(=O)C1CCc2nnc(-c3cccc(C(F)(F)F)c3)n21 (stereo not given)	-7%[88.5 µM]	1%[172 µM]	nt	nt	-12%[138 µM]
COc1cccc(CNC(=O)CN2C(=O)NC3(CCCCC3)C2=O)c1	-6%	0%	i	1%	-10%
COC(=O)N1CCC2(CC1)CCN(Cc1cccs1)c1ccccc1O2	-22%	?	i	24%	?
CCCN(C)c1nccnc1OC1CCN(C(=O)Cc2ccccc2OC)C1 (stereo not given)	i	?	35µM*	-11%	?
Cc1ccc(CN2C(=O)[C@@H]3C[C@@H](O)CN3C3(CN(C4CCC4)C3)C2=O)o1	-19%[88.5 µM]	2%[172 µM]	i	9%[70.6 µM]	-2%[174 µM]
CC(C)c1nc2c(c(-c3ccc(O)cc3)n1)CCN(C(=O)c1cccc(Cl)c1)CC2	i	?	i	0%	-26%
COc1ccccc1C(=O)NC1CCN(Cc2cccc(-c3ccc(SC)cc3)c2)CC1	nt	32µM*	nt	nt	28µM*
COc1cccc(-c2cccc(C(=O)N3CCN(C(=O)N(C)C)CC3)c2)c1	i	?	nt	nt	-29%
CCCCNC(=O)c1cccc2c1CCN2C(=O)Nc1ccc(C)cc1	?	?	?	1.4µM*	?
COc1ccc(Nc2cnc3ccc(N4CCOCC4)nn23)cc1	-10%[88.5 µM]	?	i	-4%[70.6 µM]	?
CCOCCNC(=O)C1CCCN(Cc2cccc(-c3ccc(F)cc3F)c2)C1 (stereo not given)	-25%	?	nt	nt	?
